A selection: hits, their analogues and other compounds. The true share with any hit is near 1.3%.
miR-21 reporter: qHTS Assay for Modulators of miRNAs and/orActivators of miR-21; HeLa miR-21 FLuc reporter, luciferase, 48 h; Potency, µM (series often up to 38.3 µM), inactives show top-dose activity change, positive = activation, most hits filed as activators; 340,000 tested, under 10 active; AID 2288, 2010;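 further: % of control where 0% means no effect; miR-21 action dims this reporter so a rising signal means less miR-21 action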
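HeLa cells stably expressing CMV-driven firefly luciferase with a downstream miR-21 binding sequence, endogenously expressing miR-21, were treated with titrations (up to about 40uM final) for 48 hours at 37 degree Celsius. Luciferase luminescence was read after lysis.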
12-LOX inh: Primary qHTS assay for inhibitors of human arachidonate 12S-lipoxygenase (ALOX12): Round 2 | 580,000 compounds, 1.1% hits | Potency, µM (titrated, usually from 108 µM), without a hit: at the top dose activity change, negative = inhibition, actives largely listed as inhibitors | Polyunsaturated fatty acid lipoxygenase ALOX12 (Homo sapiens), P18054 | purified 12hLO, xylenol orange hydroperoxide absorbance; further: potency means the concentration at half of the fitted maximal effect; on the % scale 0 is the no-effect control and ±100 the full control effect
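Purified human 12hLO at 150 nM in 25 mM Hepes, 0.01% Triton X-100, pH 7.0, preincubated 15 min at room temperature with compound. Reaction started with 40 uM arachidonic acid, 30 min at room temperature. Hydroperoxide measured by Fe-xylenol orange, 573/405 nm absorbance ratio.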
PTHR1 ag: qHTS for PTHR1 Agonists: Primary Screen; Parathyroid hormone/parathyroid hormone-related peptide receptor (Homo sapiens), Q03431; HEK293 GP2 PTHR1 cells, GloSensor cAMP luminescence, 1 h; Potency, µM (doses to about 115 µM), for inactives: at the highest dose activation, most hits filed as activators; 410,000 compounds, 0.075% hits; AID 743266, 2014; further: potency means the concentration at half of the fitted maximal effect; nearly all actives have a fitted effect of over 55% in size
Target sequence (Q03431 whole entry, looked up): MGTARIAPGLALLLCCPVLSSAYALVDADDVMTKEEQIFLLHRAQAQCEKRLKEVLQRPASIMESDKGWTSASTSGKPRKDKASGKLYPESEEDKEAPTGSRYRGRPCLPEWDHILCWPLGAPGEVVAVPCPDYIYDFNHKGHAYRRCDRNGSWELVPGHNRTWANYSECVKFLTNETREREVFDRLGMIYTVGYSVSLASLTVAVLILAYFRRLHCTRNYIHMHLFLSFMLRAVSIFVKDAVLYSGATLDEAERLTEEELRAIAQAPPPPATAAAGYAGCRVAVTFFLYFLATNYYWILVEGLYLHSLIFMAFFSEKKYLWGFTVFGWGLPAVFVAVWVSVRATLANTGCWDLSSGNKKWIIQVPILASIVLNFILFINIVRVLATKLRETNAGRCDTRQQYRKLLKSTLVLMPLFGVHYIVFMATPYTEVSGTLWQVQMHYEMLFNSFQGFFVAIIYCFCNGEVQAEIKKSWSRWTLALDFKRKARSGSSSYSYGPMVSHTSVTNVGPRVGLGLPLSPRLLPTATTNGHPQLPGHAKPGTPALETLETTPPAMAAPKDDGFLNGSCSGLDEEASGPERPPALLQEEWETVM
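HEK-293-derived GP2 cells expressing PTHR1 and a GloSensor cAMP reporter, 3,000/well, plated overnight, given luciferin plus IBMX (each 0.5 mM as added) for 1 h at 37 °C, then compound for 1 h at 37 °C. Luminescence was read after 15 min at room temperature.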
ERG Ets-DNA blk: qHTS for Small Molecule Inhibitors of the ERG Ets/DNA interaction | 370,000 compounds, 0.028% hits | Transcriptional regulator ERG (Homo sapiens), P11308 | fluorescence polarization, His-ERG Ets domain / labelled DNA | Potency, µM (series often up to 76.9 µM), for the others: at the highest dose FP activity, negative = inhibition, hits mostly inhibitors; active means well fitted inhibition curve with a large enough effect in the polarisation, with a control signal flat; inconclusive means small, poorly fitted or top-dose-only effect, or effect the other way, or a change in a side signal; inactive means no such curve, though single readings can be large or run the other way; the % refers to the polarisation;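 further: polarization taken with two DNA probes labelled with fluorescein and Texas red; potency means the concentration at half of the fitted maximal effect; % of control where 0% means no effect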
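His-tagged ERG Ets domain (1 uM in the protein solution; 300mM KCl, 50mM Tris-HCl, 1mM EDTA, 1mM DTT, pH 7.5) received compound, then a probe mix of 5 nM fluorescein-DNA and 100nM Texas-615-DNA. Fluorescence polarization was read for both dyes.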
Giardia kill: Small Molecules that selectively kill Giardia lamblia: qHTS; 340,000 compounds, 0.15% hits; Giardia lamblia trophozoite viability; activity change, % at 7.66 µM, hits read low; AID 540267, 2011; in the data active means activity change below about -80%; inconclusive means between about -30% and that limit;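 further: parasites exposed to compound for two days anaerobically before the ATP read; on the % scale 0 is the no-effect control and ±100 the full control effect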
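Luminescent ATP signal served as the viability read-out, measured 15-30 min after adding ATP detection reagent to trophozoites that had been incubated with compounds for 48 hrs at 37 deg C anaerobically at 100 cells/well.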
PINK1 modulator: A Quantitative High throughput Screen to Identify Chemical Modulators of PINK1 Expression | PINK1 immunofluorescence, high-content cytometry, 24 h | Potency, µM (top dose mostly 76.6 µM), for the others: at the highest dose activation (PINK1 increase), actives largely listed as activators | 410,000 compounds, 0.2% hits | AID 624263, 2012; active means well fitted activation curve with a large enough effect; inconclusive means small, poorly fitted or top-dose-only effect; cell line not stated here; further: potency means the concentration at half of the fitted maximal effect; % of control where 0% means no effect; nearly all actives have a fitted effect of over 65% in size
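PINK1 protein, normally rapidly degraded, was detected by immunofluorescence after 24 hour compound treatment of a stable cell line. Titration data (5 concentrations) came from laser-scanning cytometry, with CCCP-treated wells as controls.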
Starred values were filed as active, the others as inactive; i = inactive; ? = inconclusive; nt = no result given; ! = not confirmed by another sample; [ ] = dose if it differs, or a comment. Unless noted, the call rests on the fitted dose curve; in most records, active means well fitted curve in the direction sought with a large enough effect; inconclusive means small, poorly fitted or top-dose-only effect, or another doubt; inactive means no such curve, though single readings can be large; an effect the other way counts as inactive or inconclusive.

SMILES	miR-21 reporter	12-LOX inh	PTHR1 ag	ERG Ets-DNA blk	Giardia kill	PINK1 modulator
CN(C)C(=O)c1ccc(-c2nccc(NCc3cccnc3)n2)cc1	nt	?	nt	nt	nt	0%
COc1ccc(CCNC(=O)COC(=O)Cc2ccc(OC)cc2)cc1	1%	-18%	i	1%	12	2%
CN(C)C(=O)c1ccc(-c2nccc(-n3ccnc3)n2)cc1	nt	22µM*	nt	nt	nt	0%
CCNC(=O)c1c(NC(=O)c2nc(SCC)ncc2Cl)sc2c1CCCC2	nt	nt	nt	nt	nt	1%
CC[N+](C)(CC)CC(=O)OCC1C(C)C=C(C)CC1C (stereo not given)	0%	?	i	10%	1	0%
Cc1ccc(C(=S)NCS(=O)(=O)c2ccc(C)cc2)cc1	-1%	?	3%[57.5 µM]	-6%	-1	12%[38.3 µM]
O=C(COc1cccc(NC(=O)c2cccc([N+](=O)[O-])c2)c1)c1ccc(Br)cc1	?	0%	-12%[57.5 µM]	-4%	-29	3%
CCCCc1ccc(NC(=S)NCCc2ccc(Cl)cc2)cc1	nt	32µM*	nt	nt	nt	nt
CN(C1CCCCC1)S(=O)(=O)c1ccc(=S)[nH]c1	nt	40µM*	i	13%	5	-1%
Cn1c(-c2ccc(F)cc2)cnc1NCc1cccc(F)c1	-1%	?	-9%[57.5 µM]	1%	-3	2%
O=C(Cc1ccc(Cl)cc1)N1CCC([C@@H]2CNC[C@H]2CO)CC1	nt	41%	nt	nt	nt	nt
O=C(Nc1sc2c(c1C(=O)Nc1cccc(Cl)c1)CCCC2)c1cccs1	2%	45µM*	i	4%	-9	0%
COc1ccc(C(=O)NC(=S)Nc2cccc3cc(O)ccc23)cc1OC	-1%	10µM*	i	-5%	-2	1%
O=[N+]([O-])c1ccc(O)c(/C=N\N=C2c3ccccc3-c3ccccc32)c1	-8%	10%	-92%	nt	14	10µM*
COc1ccc(N(CC(=O)NCc2ccc(Cl)cc2)S(=O)(=O)c2c(C)nn(C)c2C)cc1	0%	40µM*	0%	-7%	-14	0%
CCN(CC)CCNCc1cc(Br)ccc1OCC(=O)NCc1ccccc1	-7%	28µM*	i	6%	13	-2%
Cc1ccc2c(c1)-c1c(cnc3cc(-c4ccc(Cl)cc4)nn13)CO2	-7%	-20%	i	11%	nt	-1%
CC1(C)CC(=Cc2cc(O)ccc2[N+](=O)[O-])C(=O)c2ccccc21	nt	nt	-45%	nt	nt	20µM*
OC1(c2csc(CN3CCc4ccccc4C3)n2)CCN(C2CCC2)CC1	nt	3%[176 µM]	nt	nt	nt	nt
Cc1cc(C)c(Nc2n[nH]c(=S)s2)cc1C	nt	28µM*	i	nt	nt	1%
Cn1nc(C2CCN(C(=O)Cc3ccc(Cl)cc3)CC2)[nH]c1=O	nt	27%	nt	nt	nt	nt
O=C(O)CNc1nc(-c2ccccc2)nc2c1oc1ccccc12	-10%	-1%	?	-9%	-13	-1%
O=[N+]([O-])c1ccc(C2Nc3cccc4cccc(c34)N2)cc1	-1%	40µM*	-28%	nt	-2	12%
COc1cc2c(c3oc(-c4ccccc4)cc(=O)c13)C=CC(C)(C)O2	-17%	?	-12%	-3%	?	0%
Cc1ccc(S(=O)(=O)Nc2cccc3c2O[C@H](CN(C)Cc2ccc(-c4ccccc4)cc2)[C@@H](C)CN([C@H](C)CO)C3=O)cc1	nt	-4%	i	-2%	-7	0%
SMILES	miR-21 reporter	12-LOX inh	PTHR1 ag	ERG Ets-DNA blk	Giardia kill	PINK1 modulator
CCOC(=O)c1ccc(NC(=O)CNC(=O)C23CC4CC(CC(C4)C2)C3)cc1	-2%	19%	?	-4%	-6	-1%[38.3 µM]
Cc1ccccc1C(=O)N1CCC(N2CCCNC2=O)CC1	nt	46%[176 µM]	nt	nt	nt	nt
Cc1ccc2nc(CO[C@H]3CN(c4ccc(C#N)cn4)C[C@H]3F)[nH]c2c1	nt	14µM*	nt	nt	nt	nt
Cc1ccc(-n2cc(C(=O)c3cc(Cl)ccc3O)cc(C#N)c2=O)cc1	26%	?	-65%	8%	10	18µM*
Cc1cccnc1Nc1nc(-c2ccc(O)c(O)c2)cs1	-79%	2.8µM*	-19%	-3%	-14	?
COc1ccc(CN2CCNC(=O)C2CC(=O)NCCC2=CCCCC2)c(F)c1 (stereo not given)	-4%	11µM*	-8%	0%	-12	0%

Bioassay records from PubChem.
